# Most compounds without a hit are left out; they make up all but 2.6% or so of the library.
# pPAFAH inh: pPAFAH (human) enzyme inhibition | Q13093 | recombinant pPAFAH, FP-rhodamine probe fluorescence polarization | inhibition, % at 3.39 µM | actives 1.5% (n = 330,000) | AID 463082;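 active means inhibition above the mean inhibition across the screen plus 3 SD, cut at about 25% in these data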;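 further: inhibitors block binding of the rhodamine activity-based probe so polarization drops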
# PKA-R1A act: activators of PKA-R1A complex; AID 504707; activation, % at 11.4 µM; P00514+P68181; actives 0.083% (n = 340,000); PKA-R1A dissociation, Cy5-IP20 fluorescence polarization; scaled: DMSO 0%, 113 µM cGMP 100%;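 active means percent activation above the mean of all tested compounds plus 3 SD, cut at about 19% in these data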;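 further: higher means more PKAc released from R1A so a rise in polarization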
# PAFAH1B2 inh: blocks human PAF acetylhydrolase 1b catalytic subunit 2; P68402; recombinant PAFAH1B2, FP-rhodamine activity probe, fluorescence polarization; inhibition, % at 3.39 µM; actives 1.2% (n = 340,000); AID 492953;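 active means inhibition above the mean of all tested compounds plus 3 SD, cut at about 24% in these data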
# PAFAH2 inh: inhibitors of human PAFAH2; Q99487; recombinant PAFAH2, FP-rhodamine activity probe, fluorescence polarization; inhibition, % at 3.39 µM; actives 0.99% (n = 340,000); AID 492956;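 active means inhibition above the mean over all tested compounds plus 3 SD, cut at about 30% in these data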;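 further: inhibitors block probe labeling of enzyme so polarization drops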
# PAFAH1B3 inh: PAFAH1B3 (human) inhibition. recombinant PAFAH1B3, FP-rhodamine probe, fluorescence polarization. inhibition, % at 3.39 µM. actives 0.28% (n = 340,000). AID 492972;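 active means inhibition above the screen-wide average of all tested compounds plus 3 SD, cut at about 25% in these data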
# PKA-R2B activ: activates the human PKA-R2B holoenzyme complex. actives 0.079% (n = 340,000). AID 504700. activation, % at 11.4 µM. PKA-R2B holoenzyme dissociation, Cy5-IP20 fluorescence polarization; R2B truncated from residue 108, S112A mutant; 0% DMSO only, 100% 113 µM cGMP. P22694+P31323;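 active means activation above a cutoff set at the mean over all compounds plus 3 SD, cut at about 18% in these data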;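 further: higher means more holoenzyme dissociation and a rise in polarization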
# Target sequence (P31323 whole entry, looked up, other chains not shown, the tested form may be a part): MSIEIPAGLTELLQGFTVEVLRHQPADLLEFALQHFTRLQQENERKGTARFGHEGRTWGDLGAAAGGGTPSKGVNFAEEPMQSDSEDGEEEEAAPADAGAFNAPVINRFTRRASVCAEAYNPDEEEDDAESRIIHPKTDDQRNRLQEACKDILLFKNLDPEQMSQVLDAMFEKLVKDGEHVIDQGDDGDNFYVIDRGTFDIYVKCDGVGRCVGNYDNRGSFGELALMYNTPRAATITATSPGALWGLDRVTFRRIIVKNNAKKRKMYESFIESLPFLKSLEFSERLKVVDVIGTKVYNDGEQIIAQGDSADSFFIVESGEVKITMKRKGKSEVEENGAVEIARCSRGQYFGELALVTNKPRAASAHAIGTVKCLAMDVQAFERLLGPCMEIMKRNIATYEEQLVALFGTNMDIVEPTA
# PAFAH2 confirm: confirmation of human PAFAH2 inhibitors; shares compounds with PAFAH2 inh; recombinant PAFAH2, FP-rhodamine activity probe, fluorescence polarization; inhibition, % at 3.39 µM; actives 65% (n = 2,300); AID 493030;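 active means mean inhibition over three repeats above a set limit taken from the earlier primary screen, cut at about 30% in these data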;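 further: inhibitor blocks binding of rhodamine activity probe so polarization falls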
# A number is an active result; – = inactive; · = no result given.
SMILES,pPAFAH inh,PKA-R1A act,PAFAH1B2 inh,PAFAH2 inh,PAFAH1B3 inh,PKA-R2B activ,PAFAH2 confirm
Cc1c(Cl)cnc(NC(=O)COC(=O)c2cccs2)c1Cl,–,–,–,58,–,–,41
Cc1cccc(C(=O)OCC(=O)Nc2ccc3c(c2)OCCO3)c1,–,–,–,61,–,–,58
Cc1cc2c(cc(C(=O)N3CCC(C(=O)NC4CCCC4)CC3)n2Cc2c(F)cccc2Cl)o1,–,–,–,64,–,–,49
COc1cccc(/C=C/C(=O)OCC(=O)Nc2cccc(S(=O)(=O)N3CCOCC3)c2)c1OC,–,–,–,59,–,–,58
Oc1ccc(Nc2nc(-c3ccc4ccccc4c3)cs2)cc1,–,–,–,–,–,–,·
O=C(CCc1ccc(S(=O)(=O)N2CCOCC2)cc1)OCc1nc2ccccc2s1,–,–,–,–,–,–,·
COc1ccccc1NC(=O)Cc1cccc2ccccc12,–,–,–,–,–,–,·
COCCNC(=O)c1cn(C)c2ccc(S(=O)(=O)N3CCCCC3)cc2c1=O,–,–,–,–,–,–,·
COc1ccccc1/C=C/C(=O)OCC(=O)NC1CC1,·,–,–,64.2,–,–,63.9
O=C(NCC(=O)N1CCN(S(=O)(=O)c2ccccc2F)CC1)c1ccc(Br)o1,–,–,–,–,–,–,·
O=C1CCCC2=C1C(c1ccc(O)c(O)c1)c1c(ccc3ncccc13)N2 (configuration not stated),–,·,·,·,·,·,·
C[C@H](CO)N1C[C@H](C)[C@@H](CN(C)C(=O)NC2CCCCC2)Oc2c(NS(=O)(=O)c3cccs3)cccc2C1=O,–,–,–,–,–,–,·
Cc1ccccc1OCc1occc1C(=O)Nc1cccc(-n2cnnn2)c1,–,–,–,–,–,–,·
Cc1ccc(C(=O)OCC(=O)c2ccccc2)cc1,–,–,–,37,–,–,–
COc1ccc(N2c3ccccc3CN(Cc3ccccc3)CC2Cc2cc(OC)c(OC)c(OC)c2)cc1 (configuration not stated),·,–,·,·,·,–,·
CC(=O)c1ccccc1NC(=O)COC(=O)/C=C/c1ccc(C)o1,–,–,–,31,–,–,–
Cc1cc(C)cc(OCCn2nnc3ccccc32)c1,–,–,–,–,–,–,·
Cc1ccccc1NC(=O)COC(=O)c1ccccc1SCC(=O)N1CCCC1,–,–,–,44,–,–,41
O=C(OCc1nnc(-c2ccc([N+](=O)[O-])cc2)o1)c1ccc(F)c(S(=O)(=O)N2CCOCC2)c1,·,–,–,30,–,–,–
COc1ccccc1/C=N/OC(=O)c1ccc(C)cc1,–,–,–,87,–,–,75
O=C(COC(=O)c1ccc2ncsc2c1)Nc1cc(Cl)ccc1F,·,–,–,66.4,–,–,60.2
Cc1[nH]n(-c2ccccc2)c(=O)c1/C=N/NC(=O)c1ccc(O)cc1O,–,–,–,–,–,–,·
Cc1ccc(C(=O)O/N=C2\CCS(=O)(=O)c3sccc32)cc1,–,–,–,88,–,–,83
Cc1cccc(C(=O)OCC(=O)Nc2ccc3c(c2)OCCO3)c1O,–,–,–,–,–,–,·
CCOc1ncccc1C(=O)OCC(=O)Nc1cc(S(=O)(=O)N(CC)CC)ccc1C,–,–,–,64.9,–,–,49.4
SMILES,pPAFAH inh,PKA-R1A act,PAFAH1B2 inh,PAFAH2 inh,PAFAH1B3 inh,PKA-R2B activ,PAFAH2 confirm
O=C(COC(=O)CCCN1C(=O)c2cccc3cccc(c23)C1=O)Nc1cccc(C(F)(F)F)c1,–,–,–,35.5,–,–,32.8
COc1cc(C(=O)OCC(=O)NC2CCCCCC2)ccc1OCC(C)C,–,–,–,88,–,–,83
Oc1cccc(/C=N/N=C/c2cccc(O)c2O)c1O,–,–,–,–,–,–,·
O=C(COC(=O)/C=C/c1cccs1)Nc1ccc2ccccc2c1,–,–,–,56,–,–,51
COc1cc(C(=O)OCC(=O)NCC2CCCCC2)ccc1OCC(C)C,–,–,–,68,–,–,61
O=C(COC(=O)/C=C/c1cccs1)Nc1ccccc1Cl,–,–,–,58,–,–,36
CC1(C)Cc2cccc(OCC(=O)OCC(=O)Nc3cccc(S(N)(=O)=O)c3)c2O1,–,–,–,–,–,–,·
COc1ccc(N2CCN(c3ncnc4scc(-c5ccc(C)cc5)c34)CC2)cc1,–,–,–,–,–,–,·
CCN(CC)S(=O)(=O)c1ccc(Cl)c(NC(=O)COC(=O)c2cccn2C)c1,–,–,–,31,–,–,–
COc1cccc(COC(=O)c2ccc3c(c2)NC(=O)C(C)S3)c1OC (configuration not stated),–,–,–,–,–,–,·
CC(C)(C)C(=O)Nc1cccc(S(=O)(=O)NC2=NCCC2)c1,–,–,–,–,–,–,·
O=C(NCc1ccccc1)c1cccc(COc2cc(Cl)ccc2Cl)c1,–,–,–,–,–,–,·
CC(=O)NC12CC3CC(C1)CC(C(=O)OCC(=O)Nc1c(F)cccc1F)(C3)C2,–,–,–,–,–,–,·
CCS(=O)(=O)c1ccc(O)c(NC(=O)Nc2ccccc2)c1,–,–,–,45,–,–,–
CN(C)S(=O)(=O)c1cccc(C(=O)OCC(=O)Nc2ccc3c(c2)OCCO3)c1,–,–,–,41,–,–,40
COc1ccc2nc(SC(C)C(=O)NC3CCCCC3)[nH]c2c1 (configuration not stated),·,–,–,–,–,–,·
Cc1c(NS(=O)(=O)c2cccc(C(=O)OCC(=O)c3ccc(Cl)cc3)c2)c(=O)n(-c2ccccc2)n1C,·,–,–,30.2,–,–,–
O=C(NCc1ccccc1CN1CCCC1)c1ccc(Cl)c(S(=O)(=O)N2CCCC2)c1,·,–,–,–,–,–,·
O=C(COC(=O)c1ccc2c(c1)OCCO2)Nc1ccc(F)cc1F,–,–,–,77.4,–,–,62.0
Cc1cc(C(=O)O)ccc1-c1ccc(/C=C2\NC(=O)N(Cc3ccccc3Cl)C2=O)o1,–,–,–,33.2,–,–,–
CC(=O)c1ccc(O)c(CC=C(C)C)c1O,–,–,–,–,–,–,·
CCNC(=O)CN1C(=O)NC2(CCOc3ccccc32)C1=O (configuration not stated),–,–,–,–,–,–,·
